Compounds with a hit are over-represented: about 4.2% of the library has one in this group of screens.
hcDAF-12 act: H. contortus DAF-12 activation, primary screen. HEK293 hcDAF-12 lit1-tk-luc reporter, luminescence; 0% DMSO, 100% Δ7-dafachronic acid. activation, % at 6.8 µM. hit rate 1.4% among 370,000. AID 652067;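 active = activation above the mean of all tested compounds plus 3 SD, cut at about 5.5% in these data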;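 note: 100% = response to 3 µM Δ7-dafachronic acid high control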
ssDAF12 agonist: S. stercoralis DAF-12 activation, primary screen; HEK293 ssDAF-12/GRIP1 lit1-tk-luc reporter, luminescence; % of 3 µM dafachronic acid response; activation, % at 6.8 µM; hit rate 1% among 370,000;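 active = activation above the mean over all tested compounds plus 3 SD, cut at about 0.9% in these data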;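 note: 0% = DMSO-only wells and 100% = 3 µM delta7-dafachronic acid wells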
SMARCA2 act: increases SMARCA2 function in MMTV reporter cells. MG213 cells, MMTV-luciferase reporter, dexamethasone, overnight. activation, % at 9.1 µM. hit rate 1% among 370,000; in the data active = activation above about 7.8%;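 note: 0% = vehicle wells and 100% = reference activator wells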
hgDAF-12 ag: agonists of H. glycines DAF-12 nuclear receptor | activation, % at 6.8 µM | hit rate 1.8% among 370,000 | AID 687014 | HEK293 GAL4-hgDAF12 UAS-luciferase reporter, agonist luminescence; normalized to butyrate control;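 active = activation above a cutoff set at the mean of all screened compounds plus 3 SD, cut at about 10% in these data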;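 note: 0% = DMSO wells and 100% = sodium butyrate wells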
DAX1 StAR inh: DAX1 (NR0B1) inhibition, primary screen. hit rate 1.1% among 370,000. inhibition, % at 6.8 µM. HEK293T StAR-luciferase reporter, SF-1/DAX-1 repression relief;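 active = inhibition above the mean over all tested compounds plus 3 SD, cut at about 3.6% in these data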;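 note: 0% = DAX-1 cells with DMSO and 100% = cells lacking DAX-1 with DMSO; higher inhibition means more luminescence from relief of DAX-1 repression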
DAX1 inh confirm: confirmation of human DAX1 (NR0B1) inhibitors; hit rate 87% among 2,400; AID 652134; HEK293T StAR-promoter luciferase reporter, SF-1/DAX-1 repression; inhibition, % at 6.8 µM; shares compounds with DAX1 StAR inh;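 active = inhibition above the average of every tested compound plus 3 SD, cut at about 3.8% in these data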;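 note: 0% = DAX-1 cells with DMSO and 100% = no DAX-1 control cells with DMSO; active compounds raise luminescence by relieving repression of the StAR reporter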
Target sequence (P51843 whole entry, looked up): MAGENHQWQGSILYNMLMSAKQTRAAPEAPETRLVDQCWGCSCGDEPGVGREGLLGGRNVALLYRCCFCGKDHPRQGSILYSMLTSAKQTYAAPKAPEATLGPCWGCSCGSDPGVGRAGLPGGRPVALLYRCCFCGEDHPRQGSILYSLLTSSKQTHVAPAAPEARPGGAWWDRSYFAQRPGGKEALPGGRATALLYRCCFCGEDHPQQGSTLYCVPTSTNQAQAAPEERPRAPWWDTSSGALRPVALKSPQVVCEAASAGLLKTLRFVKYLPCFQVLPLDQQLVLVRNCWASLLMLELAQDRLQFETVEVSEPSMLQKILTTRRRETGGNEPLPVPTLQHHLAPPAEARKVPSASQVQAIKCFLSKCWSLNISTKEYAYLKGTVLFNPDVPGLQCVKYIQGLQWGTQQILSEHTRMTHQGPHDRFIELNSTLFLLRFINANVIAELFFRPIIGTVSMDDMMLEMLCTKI
SF1 AF2mut Luc: nonselective inhibitor or artifact in SF-1 mutant DAX1 counter-screen; HEK293 StAR-luciferase, SF-1 AF2 mutant, luminescence; inhibition, % at 6.8 µM; shares compounds with DAX1 StAR inh; hit rate 78% among 2,400;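 active = inhibition above the mean of all tested compounds plus 3 SD, cut at about 3% in these data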;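 note: 0% = DAX-1 transfected cells with DMSO and 100% = cells without DAX-1 with DMSO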
* hit, by the source's call; nt = not tested or not shown.

SMILES	hcDAF-12 act	ssDAF12 agonist	SMARCA2 act	hgDAF-12 ag	DAX1 StAR inh	DAX1 inh confirm	SF1 AF2mut Luc
Cc1ccc(C(=O)NCCN2CCC(n3c(=O)[nH]c4ccccc43)CC2)cc1	1	-1	-2	-1	1	nt	nt
COc1ccc(C(=O)C[n+]2cn(C(F)F)c3ccccc32)c(F)c1	3	0	4	9	7.3*	2	3.9*
O=C(NCCc1ccc(F)cc1)NC12CC3CC(CC(C3)C1)C2	5	0	3	9	8.3*	10*	7.6*
CCC[C@H]1[C@@H](NC(=O)c2cccc(Cl)c2)CC[C@@]23CCCN2C(=O)CCC[C@@H]13	-1	-1	nt	-2	nt	nt	nt
O=S1(=O)c2ccc(Br)cc2OC2CCCC[C@@H]2N1Cc1ccccc1 (stereo partly specified)	0	-1	-2	2	-1	nt	nt
Cc1cccc(C(=O)Nc2nnc(SCC(=O)NCc3ccco3)s2)c1	0	0	2	9	5.6*	3	3
O=C(N/N=C/c1c[nH]c2ccccc12)c1cc(-c2cccc3ccccc23)n[nH]1	3	-1	-1	2	1	nt	nt
CCC(=O)N1CCc2cc(S(=O)(=O)CCC(=O)Nc3ccc(C(C)=O)cc3)ccc21	0	-1	-3	3	-1	nt	nt
CCCC(=O)N1CCCC1(C)C(=O)Nc1ccc(-n2cccc2)cc1 (stereo unspecified)	0	-1	-2	-1	-1	nt	nt
CC(C)n1nnnc1C1c2ccccc2C(=O)N1CCc1c[nH]c2ccccc12 (stereo unspecified)	3	-1	3	5	5.5*	3	2
CC(C)(C)N1Cc2nnn(Cc3ccccc3)c2-c2cc(N3CCCCC3)ccc2S1(=O)=O	-3	0	2	1	-2	nt	nt
O=C(Nc1ccc(Cl)cc1)Nc1ccccc1C(=O)O	4	0	3	10	5.3*	9.0*	4.0*
CC(=O)c1ccc(Nc2cc(C)nc3ccccc23)cc1	-2	-1	-1	-4	-1	nt	nt
O=C(O)c1cc(N/N=C/C=C/c2ccccc2)ccc1Cl	5	0	2	10	8.6*	12*	6.2*
c1ccn2c(SCc3ccc4c(c3)OCCO4)nnc2c1	3	-1	0	4	4.5*	5.3*	3.5*
C=CCC1(CC=C)CCCN1C(=O)C1CCC(=O)N(CCc2ccccc2)C1 (stereo unspecified)	2	0	0	10	1	nt	nt
O=C(NCc1ccc(C(=O)NCC2CCCO2)cc1)c1cccc(Br)c1 (stereo unspecified)	-1	-1	-4	-1	0	nt	nt
O=C(C[C@H]1C=C[C@H](NC(=O)c2ccccn2)[C@@H](CO)O1)NCc1cc(F)cc(F)c1	-1	0	-6	-1	-1	nt	nt
COc1cccc(/C=C/C(=O)NNC(=O)c2ccco2)c1OC	4	0	7	10	4.9*	9.1*	6.5*
O=S(=O)(Nc1cccc(-c2ccc(N3CCCCCC3)nn2)c1)c1ccccc1F	4	-1	4	4	5.8*	6.1*	2
COC(=O)C1=C(C)N(Cc2ccccc2C(F)(F)F)C(=NCc2ccc3c(c2)OCO3)NC1c1cccc(F)c1 (stereo unspecified)	-2	-1	0	3	-1	nt	nt
O=C(NCC(c1ccco1)N1CCN(c2ccccc2)CC1)C1CCCCC1 (stereo unspecified)	0	-1	4	2	3	nt	nt
Cc1nn(Cc2c(F)c(F)c(F)c(F)c2F)c(C)c1NC(=O)c1ccc(COc2ccccc2Cl)cc1	0	-2	2	-3	-1	nt	nt
O=C1c2ccccc2C(c2nnnn2Cc2ccccc2)N1CCOc1ccccc1 (stereo unspecified)	8.2*	0	0	19*	7.2*	6.5*	4.1*
Cc1cc(C)n2nc(C(=O)Nc3ccc4c(c3)OCCO4)nc2n1	2	-1	4	8	6.0*	5.6*	3
SMILES	hcDAF-12 act	ssDAF12 agonist	SMARCA2 act	hgDAF-12 ag	DAX1 StAR inh	DAX1 inh confirm	SF1 AF2mut Luc
O=C(Nc1ccc(Cl)cc1Cl)c1ccc2c(=O)n3c(nc2c1)CCC3	3	0	5	5	8.7*	11*	7.5*
CCC(=O)Nc1ccc(-c2nnc(-c3ccccc3)o2)cc1	2	1	0	10*	4.5*	14*	4.5*
O=C(NC1CCCCC1)C(=O)c1c[nH]c2ccccc12	2	-1	2	10	6.5*	8.5*	5.5*
COc1cccc(NC(=O)c2c(F)cccc2F)c1	1	-1	6	7	1	nt	nt
CC(C)(C)C1=CC(=Nc2ccccc2N)C=C(C(C)(C)C)C1=O	5	2.9*	6	13*	4.6*	-1	0
COCCCNc1ccn2nc(-c3ccccc3)cc2n1	6.3*	1.0*	1	10	6.5*	15*	5.0*
COc1ccc(-c2oc3cc(O)c(OC)c(O)c3c(=O)c2OC)cc1O	2	1	-1	-3	7.9*	16*	-9
Cc1[nH]c2ccccc2c1/C=N/Nc1ccc([N+](=O)[O-])cc1	0	-1	-2	4	-2	nt	nt
CCc1ccc2oc(C(=O)Nc3nonc3C)c(C)c2c1	4	0	1	11*	12*	7.8*	3.6*
CCOC(=O)c1sc(NC(=O)c2ccco2)nc1C	2	-1	-2	-1	1	nt	nt
O=[N+]([O-])c1ccccc1N/N=C\c1ccccc1Cl	0	-1	3	2	1	nt	nt
CC(=O)c1cccc(NC(=O)/C(=C\c2ccco2)NC(=O)c2ccco2)c1	-1	-1	-1	0	4.9*	1	1
COc1cc(NC2c3ccccc3C(=O)N2c2ccc(C)cn2)cc(OC)c1OC (stereo unspecified)	2	0	0	8	6.1*	3	3.1*
Cn1c(NCc2ccccc2Cl)nc2ccccc21	2	-1	4	9	6.5*	9.7*	5.9*
O=C(CCS(=O)(=O)c1ccccc1)N(CCCN1CCOCC1)c1nc2ccc(F)cc2s1	1	-1	2	9	6.7*	5.5*	2
COc1ccc2cc(-c3ccon3)ccc2c1	2	-1	7	6	0	nt	nt

High-throughput results as filed in PubChem BioAssay.
